The campaign covered roughly 52,000 compounds. About 4,300 (8.3%) were called active. The sample holds actives, similar compounds and a random draw of the others, so the mix is not that of the screen. Cut-off read from the data, not from the text of the source: active = survival mostly below about 52% (no sharp cut-off); inactive = mostly above about 56%.

The assay deals with DeltatarO mutant. The experiment in a line: growth inhibition of S. aureus wild type versus tarO mutant, primary screen, teichoic acid synthesis inhibitors, RN4220, OD600 (AID 463173). The following applies: OD600, 18 h, hits give low values, screened at 18.75 µg/mL (by protocol).
As to `COc1ccc(-c2cc(C(F)(F)F)n3nc(C(=O)Nc4cccc(Cl)c4Cl)cc3n2)cc1OC`, the survival was 123% (inactive).
`CCCCC(=O)OC1=C(C(=O)c2ccccc2)N(CC)S(=O)(=O)c2ccccc21`: the survival is 52% (inactive).
`CCC(C(=O)NC1CCCC1)N(C(=O)Cn1nnc(-c2cccs2)n1)c1cnc2ccccc2c1` (centres undefined): the survival is 92% (inactive).
Turning to `CCSc1ncc(Cl)c(C(=O)Nc2nnc(CC)s2)n1`, the survival was 72% (inactive).
The figure for `CCN1CCN(C(=O)c2cnn(-c3ccc(F)cc3)c2-n2cccc2)CC1` is 135% (inactive); for `O=C(Cn1c(=O)n(Cc2ccco2)c(=O)c2oc3ccccc3c21)Nc1ccccc1` it is 67% (inactive); for `Cc1ccn2c(c1)nc(=O)c1cc(S(=O)(=O)N3CCC(C)CC3)c(Cl)cc12` it is 87% (inactive).
Turning to `COc1ccc(-c2noc(-c3nnn(-c4cc(C)ccc4C)c3N)n2)cc1`, the survival is 81% (inactive).
For `CSc1ccc(C2c3c(-c4ccccc4O)n[nH]c3C(=O)N2Cc2ccncc2)cc1` (centres undefined) the value was 70% (inactive).
For `Cc1ccc(CNC(=O)CCC(=O)N2CC(C)Sc3ccccc32)cc1` (centres undefined) the value was 45% (active).
As for `CCCNC(=O)c1cc2n(n1)CCCN(Cc1ccc(C)cc1)C2=O`, the survival was 131% (inactive).
In the case of `CCOC(=O)C1CCN(C(=O)c2ccc(-n3ccc4ccccc43)s2)CC1`, the survival is 72% (inactive).
Take `Cc1ccc(S(=O)(=O)N2C(=O)CCC2C(=O)NCc2ccco2)cc1` (centres undefined): the survival is 77% (inactive).
For `Cc1ccccc1-c1noc(-c2ccc(N3CCC(C)CC3)c([N+](=O)[O-])c2)n1` the value was 55% (inactive); for `CC1CCCN(C(=O)CSc2c3c(nc4cc(Cl)ccc24)CCCC3)C1` (centres undefined), -5% (active); for `CCCN1CCN(c2ncc3c(n2)CCN(Cc2ccc(OC)c(OC)c2OC)C3)CC1`, 83% (inactive).
As for `COc1ccc(CNC(=O)C2=C(C)C(=O)OC23CCCCC3)cc1`, the survival was 82% (inactive).
Turning to `Cc1cccc(C(c2sc3nc(-c4ccco4)nn3c2O)N2CCN(Cc3ccccc3)CC2)c1` (centres undefined), the survival is 94% (inactive).
Take `COc1ccc(C(C#N)N2N=C(C)CC2c2ccccc2)cc1OC` (centres undefined): the survival is 108% (inactive).
With `CCc1cnc2c(c1SCC(=O)NCc1ccc(C)cc1)c(=O)n(C)c(=O)n2C`, the survival is 70% (inactive).
`CCCCSc1nc2sc3c(c2c(=O)n1-c1ccccc1C)CC(C)(C)OC3`: the survival is 48% (inactive).
The figure for `Cc1ccc(-c2nc(C)c(CCNC(=O)c3ccccc3Br)s2)cc1` is 72% (inactive).
On to `O=C(c1ccc2c(c1)N(Cc1ccc(F)cc1)C(=O)c1ccccc1S2(=O)=O)N1CCCCCC1`, for which the survival was 71% (inactive).
For the compound `CCN(Cc1ccccc1)C(=O)CN1C(=O)COc2ccc(S(=O)(=O)NC3CCCC3)cc21`, the survival is 78% (inactive).
For `CCOc1cc(C2C(C(=O)OC)=C(C)NC3=C2C(=O)c2ccccc23)cc(Cl)c1O` (centres undefined) the value was 29% (active); for `Cc1cc(C)c(Cn2c3ccccc3c3cnn(CC(=O)N4CCCCCC4)c(=O)c32)c(C)c1`, 9% (active); for `O=C(NCc1cccnc1)c1nn(-c2ccc(F)cc2)nc1CO`, 111% (inactive).
For `COc1ccc(NC(=O)c2c(C)oc3ccc(O)c(CN4CCC(C)CC4)c23)cc1Cl` the value was 55% (active).
For `COc1ccc(N(CC(=O)NCCc2ccc(C)cc2)S(=O)(=O)c2c(C)nn(C)c2C)cc1`, the survival is 71% (inactive).
For the compound `CCOC(=O)c1cnc(SC2CCc3ccccc3C2=O)nc1N` (centres undefined), the survival was 79% (inactive).
With `CCc1ccc(NC(=O)CSc2nccn2C2CCCC2)cc1`, the survival is 70% (inactive).
On to `COc1cccc(C(=O)Nc2nc(-c3nnn(-c4cc(C)ccc4C)c3C)ns2)c1`, for which the survival is 88% (inactive).
In the case of `O=c1c2sc3ccccc3c2n(Cc2cccc(F)c2)c(=O)n1Cc1ccccc1`, the survival is 78% (inactive).
The figure for `CCOC(=O)N1CCC2(CC1)OC(=O)C(C)=C2C(=O)NCc1ccc(C)cc1` is 70% (inactive).
For the compound `COc1cc(Cl)c(C)cc1NC(=O)c1cc2c(Cl)nc3ccc(C)cc3c2s1`, the survival is 64% (inactive).
With `Cc1ccc(CCNC(=O)c2cn(C)c3ccc(S(=O)(=O)N4CCC(C)CC4)cc3c2=O)cc1`, the survival was 72% (inactive).
For `CC1CCN(c2ccc(-c3cccc(NS(=O)(=O)c4ccc(Cl)s4)c3)nn2)CC1`, the survival was 72% (inactive).
For `Cc1ccc2c(CNCCc3ccco3)c(C(=O)O)n(Cc3ccc(F)cc3)c2c1` the value was 59% (inactive); for `Cc1ccc(/C=C/c2onc(C)c2S(=O)(=O)N2CCC(C(=O)NCc3ccco3)CC2)cc1`, 74% (inactive); for `CCOC(=O)c1c(C)oc2nc(C)nc(NCC3CCN(Cc4ccc(F)cc4)CC3)c12`, 102% (inactive).
Consider `CN(C(=O)CSc1nc2ccc(NC(=O)c3ccccc3F)cc2s1)c1ccccc1`, for which the survival was 103% (inactive).
For the compound `Cc1cc2oc(C(=O)Nc3ccc(S(N)(=O)=O)cc3)cc(=O)c2cc1C`, the survival was 70% (inactive).
For `CC(C)CCNC(=O)C1CCC(Cn2c(=O)c3sccc3n(CC(=O)NC(C)C)c2=O)CC1` (centres undefined), the survival is 95% (inactive).
Take `CCOC(=O)c1cccc(NC(=O)Cn2c(=O)c3cccn3c3ccccc32)c1`: the survival is 100% (inactive).
In the case of `Cc1cccc(NS(=O)(=O)c2ccc3c(c2)CCCN3C(=O)C2CCC2)c1C`, the survival was 107% (inactive).
With `Brc1ccc(-c2ccc(CNCCSc3nnnn3-c3ccccc3)o2)cc1`, the survival is 67% (inactive).
Turning to `COC(=O)c1ccc(Cl)cc1NC(=O)N(Cc1ccc(OC)cc1)C1CCN(C(C)=O)CC1`, the survival was -5% (active).
For `COc1ccc(NC(=O)CN2C(=O)CCn3nc(-c4cccn4C)cc32)cc1Cl` the value was 83% (inactive).
As to `COC(=O)c1c(Oc2ccc(OC)cc2)nnc(-c2ccccc2)c1-c1ccccc1`, the survival was 101% (inactive).
On to `O=C(NCCc1ccccc1)C(=O)NCC(c1cccnc1)N1CCN(c2ccc(F)cc2)CC1` (centres undefined), for which the survival is 103% (inactive).
The figure for `Cn1cc(S(=O)(=O)N2CCCCC2)cc1C(=O)N1CCN(c2ccc(F)cc2)CC1` is 55% (inactive); for `CCCCCSc1nnc2c(n1)OC(c1ccc(C)s1)N(C(C)=O)c1ccccc1-2` (centres undefined) it is 45% (active); for `COc1ccccc1-c1nc2c3c(-c4ccccc4)c(-c4ccccc4)oc3ncn2n1` it is 70% (inactive).
The figure for `Cc1ccc(-n2nc(CO)c(C(=O)NC(C)CCCc3ccccc3)n2)cc1C` (centres undefined) is 94% (inactive).
`Clc1ccccc1Cc1cn2cc(-c3ccccc3)nc2s1`: the survival was 63% (inactive).
Consider `CCc1ccc2oc(-c3ccc(NC(=O)c4cc5ccccc5o4)cc3)nc2c1`, for which the survival is 40% (active).
As for `CC(C(=O)O)N1CCCCC1` (centres undefined), the survival is 79% (inactive).
Take `CCOc1ccc(NC(=O)c2oc3ccccc3c2NC(=O)c2ccc(OC)cc2OC)cc1`: the survival is 51% (inactive).
For `COc1ccccc1NC(=O)CSc1nnc(NC(=O)Nc2ccc(C)cc2)s1`, the survival was 58% (inactive).
As for `CCOC(=O)C(C)ON1C(=O)c2ccccc2C1=O` (centres undefined), the survival is 86% (inactive).
For `CCCSCCCNC(=O)CN1C(=O)CCn2nc(-c3cn(C)c4ccccc34)cc21`, the survival was 77% (inactive).
In the case of `Cc1ccc(C)c(N2CCN(C(=O)c3cc4c(=O)n(Cc5cccnc5)ccc4nc3C)CC2)c1`, the survival is 46% (active).
`CC1CCC(Nc2nc3c(-c4ccc(Cl)cc4)nnn3c3ccccc23)CC1` (centres undefined): the survival was 8% (active).
As for `CC1CCN(C(=O)Cn2cc(SCC(=O)Nc3ccccc3)c3ccccc32)CC1`, the survival was 67% (inactive).
For the compound `CC(C)(C)c1ccc(OCC(=O)Nc2c(C(=O)c3ccc(F)cc3)oc3ccccc23)cc1`, the survival was 99% (inactive).
Take `COC(=O)c1cc(S(=O)(=O)NCC2CCN(Cc3ccc(F)cc3)CC2)cn1C`: the survival was 109% (inactive).
As to `CCOc1ccc2nc(NCCNC(=O)NCc3ccccc3)c(C#N)cc2c1`, the survival is 98% (inactive).
Consider `COc1ccc2c(Sc3ccccc3)c(C(=O)NCCCN3CCCCC3)[nH]c2c1`, for which the survival is 54% (inactive).
Regarding `CC1CCN(CC(=O)Nc2ccc3ccccc3c2)CC1`, the survival was 107% (inactive).
`COC(=O)CN1C(=O)C(C)(C)c2cc(S(=O)(=O)Nc3ccc(Br)cc3F)ccc21`: the survival was 90% (inactive).
Consider `CCCOC(=O)c1c(C)oc2c1cc(NS(=O)(=O)c1ccc(OCC)cc1)c1ccccc12`, for which the survival is 56% (active).
Take `COC(=O)c1c(NC(=O)c2ccc(OC)cc2OC)sc2c1CCCCC2`: the survival is 47% (inactive).
For `Cc1oc(-c2cccc(Cl)c2)nc1CSCC(=O)NCc1ccccc1Cl` the value was 0% (active); for `CCOC(=O)Cn1c(=O)n(-c2ccccc2OC)c2nc(-c3cccc(F)c3)nc(C(N)=O)c21`, 64% (inactive); for `N#C/C(=C\c1ccc(-c2ccc(Cl)c(C(=O)O)c2)o1)c1nc2ccccc2[nH]1`, 55% (active).
With `Cc1cccc(-c2nnn3c2nc(NCc2ccccc2)c2ccccc23)c1`, the survival was 97% (inactive).
On to `Cc1cccc(C(=O)NC(c2n[nH]c(=S)n2C)C(C)C)c1` (centres undefined), for which the survival was 111% (inactive).
For `CCCN1C(C(=O)c2ccccc2)=C(OC(=O)c2ccc(C)cc2)c2ccccc2S1(=O)=O` the value was 52% (inactive).
For `CSc1nc(NNC(=O)c2ccco2)c2c3c(sc2n1)COC(C)(C)C3` the value was 81% (inactive); for `COc1ccc(NC(=O)c2cc3c(=O)n(Cc4ccco4)ccc3nc2C)c(OC)c1`, 81% (inactive).
In the case of `N#Cc1c(-n2ncnc2-c2cccc(Br)c2)sc2c1CCCCC2`, the survival is 23% (active).
For `CCOC(=O)c1ccc(NC(=O)c2c(NCc3cccs3)sc3c2CCCC3)cc1` the value was 78% (inactive); for `Cc1ccc2c(c1)cc(C(=O)Nc1ccc(F)cc1F)n2C`, 106% (inactive).
`COc1ccc(CNC(=O)CCc2c(C)c3cc4c(C)coc4cc3oc2=O)cc1`: the survival is 75% (inactive).
`CCN(CC)c1ccc(NC(=O)C(Cc2ccccc2)NS(=O)(=O)c2ccc(Br)s2)c(C)c1` (centres undefined): the survival is 117% (inactive).
Take `CCCNc1ccc(-c2nc(-c3ccco3)no2)cc1[N+](=O)[O-]`: the survival is 57% (active).
As for `CCOC(=O)c1c(C)[nH]c(C)c1S(=O)(=O)N(C)CC(=O)Nc1cc(Cl)ccc1C`, the survival is 94% (inactive).
Turning to `COc1cc(CNc2ccc3c(c2)ncn3C(C)C)cc(OC)c1OC`, the survival is 64% (inactive).
For `Cc1[nH]c2ccccc2c1C1(O)C(=O)N(Cc2ccc(Cl)cc2)c2ccccc21` (centres undefined), the survival is 29% (active).

The record behind these values is PubChem BioAssay AID463173 (ICCB-Longwood Screening Facility, Harvard Medical School, 2010).
